PubChem BioAssay (EPA / NIEHS)
Active and inactive are the calls of the source. Rule for the calls: active = hit-call score of the fitted dose curve at least 0.9, where 1 is the maximum; inactive = score below 0.9.

Assays:
[1] = ATG_GRE_CIS: Attagene CIS-FACTORIAL HepG2 Assay for human Glucocorticoid Response Elements (GRE) (AID 2282947); conditions: HepG2 GRE cis-reporter, Attagene multiplex mRNA; actives raise or lower the signal
In short: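 Assay uses human hepatoma HepG2 cells transfected with cis-promoter reporter units, exposed 24 h. mRNA from reporters detected by RT-PCR plus capillary electrophoresis; DMSO serves as negative control and baseline.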

[2] = ATG_ISRE_CIS: Attagene CIS-FACTORIAL HepG2 Assay for human Interferon Regulatory Factor 1 (IRF1) binding to an Interferon-Stimulated Response Element (ISRE) (AID 2282948); conditions: HepG2 ISRE cis-reporter (Attagene), mRNA transcription readout; actives raise or lower the signal
In short: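 Quantitation relies on labelled RT-PCR fragments separated by capillary electrophoresis. Human HepG2 cells bearing cis-promoter reporter constructs were treated 24 h; DMSO served as baseline for bidirectional fitting.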

[3] = ATG_M_32_CIS: Attagene CIS-FACTORIAL HepG2 Assay for M32 Transcription Factor (Internal Marker) (AID 2282949); conditions: HepG2 Attagene cis-factorial M32 reporter, mRNA; actives raise or lower the signal;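 note: background control marker of the multiplexed CIS panel rather than a real target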
In short: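 Internal background marker read-out: RT-PCR/capillary electrophoresis fluorescence of reporter transcripts from transiently transfected HepG2 cells after 24 h chemical exposure. Activity fitted bidirectionally relative to DMSO negative control.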

[4] = ATG_M_06_CIS: Attagene CIS-FACTORIAL HepG2 Assay for M06 Transcription Factor (Internal Marker) (AID 2282950); conditions: HepG2 Attagene CIS-FACTORIAL M06 internal marker reporter; actives raise or lower the signal
In short: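 Measured 24 h post-dosing in transiently transfected HepG2 cells, this internal-marker endpoint reports reporter mRNA via RT-PCR with fluorescent primer extension and capillary electrophoresis. DMSO served as negative control and baseline for bidirectional fitting.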

[5] = molecular target: Hypoxia-inducible factor 1-alpha (Homo sapiens) (UniProt Q16665); experiment: ATG_HIF1a_CIS: Attagene CIS-FACTORIAL HepG2 Assay for human Hypoxia Inducible Factor 1 (HIF1A) (AID 2282951); conditions: HepG2 Attagene cis-factorial HIF1a reporter transcription; actives raise or lower the signal
In short: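 In this multiplexed cell assay, HepG2 cells bearing transfected cis reporters are dosed for 24 h and reporter mRNA is read by RT-PCR plus capillary electrophoresis; signal increases and decreases are both scored against DMSO.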

[6] = molecular target: Hepatocyte nuclear factor 6 (Homo sapiens) (UniProt Q9UBC0); experiment: ATG_HNF6_CIS: Attagene CIS-FACTORIAL HepG2 Assay for human Hepatocyte Nuclear Factor 6 (HNF6) (AID 2282952); conditions: HepG2 Attagene cis-factorial HNF6 reporter transcription; actives raise or lower the signal
In short: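 HepG2 cells transiently transfected with cis-element-driven multiplexed reporter units measuring endogenous transcription factor activity. After 24 h exposure, reporter mRNA quantified by RT-PCR, FAM-labelled fragments and capillary electrophoresis; bidirectional fitting versus DMSO.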

[7] = molecular target: Heat shock factor protein 1 (Homo sapiens) (UniProt Q00613); experiment: ATG_HSE_CIS: Attagene CIS-FACTORIAL HepG2 Assay for human Heat Shock Transcription Factor 1 (HSE) (AID 2282953); conditions: HepG2 HSE cis-reporter, Attagene RNA transcription; actives raise or lower the signal
In short: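 Reporter mRNA induction in HepG2 is measured 24 h after dosing, using transiently transfected multiplexed cis-regulated reporter units. Signal comes from capillary electrophoresis of labelled RT-PCR products, with DMSO as negative control.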

[8] = ATG_MRE_CIS: Attagene CIS-FACTORIAL HepG2 Assay for human Metal Responsive Element (MRE) (AID 2282954); conditions: HepG2 MRE cis-reporter transcription, Attagene multiplex; actives raise or lower the signal
In short: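 After a 24 h chemical exposure, transiently transfected HepG2 cells yield RNA whose reporter sequences are amplified, FAM-labelled and sized by capillary electrophoresis. Curves are fitted bidirectionally relative to DMSO.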

[9] = ATG_PBREM_CIS: Attagene CIS-FACTORIAL HepG2 Assay for human Phenobarbital-responsive Enhancer Module (PBREM) (AID 2282955); conditions: HepG2 PBREM cis-reporter, Attagene multiplexed transcription; actives raise or lower the signal
In short: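 After a 24 h incubation with test chemical, transfected HepG2 cells yield total RNA; reporter-specific RT-PCR products are fluorescently labelled, HpaI-digested and resolved by capillary electrophoresis against ROX size standards.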

[10] = molecular target: Paired box protein Pax-6 (Homo sapiens) (UniProt P26367); experiment: ATG_Pax6_CIS: Attagene CIS-FACTORIAL HepG2 Assay for human Paired Box 6 (PAX6) (AID 2282956); conditions: HepG2 CIS-FACTORIAL PAX6 reporter transcription, RNA readout; actives raise or lower the signal
In short: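 After twenty-four hours of chemical exposure, transfected HepG2 cells are harvested for RNA. Cis-promoter reporter transcripts are amplified, fluorescently labelled and sized by capillary electrophoresis, with gain and loss of signal scored against DMSO.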

[11] = ATG_PXRE_CIS: Attagene CIS-FACTORIAL HepG2 Assay for human Pregnane X Receptor Element (PXRE) (AID 2282957); conditions: HepG2 Attagene CIS-FACTORIAL PXRE reporter, mRNA; actives raise or lower the signal
In short: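 HepG2 cells transiently transfected with cis-element-driven multiplexed reporter units; after 24 h chemical exposure, reporter mRNA measured by RT-PCR, 6-FAM labelling, HpaI digestion and capillary electrophoresis. Bidirectional fitting relative to DMSO.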

[12] = ATG_PPRE_CIS: Attagene CIS-FACTORIAL HepG2 Assay for human Peroxisome Proliferator-activated Response Element (PPRE) (AID 2282958); conditions: HepG2 PPRE cis-element reporter, Attagene transcription factor profiling; actives raise or lower the signal
In short: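 Multiplexed reporter transcription units under cis-regulatory promoters were transfected into HepG2 cells to capture endogenous factor activity. A 24 h incubation preceded RNA isolation and fluorescent RT-PCR fragment analysis.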

[13] = ATG_RORE_CIS: Attagene CIS-FACTORIAL HepG2 Assay for human RAR-related Orphan Receptor Element (RORE) (AID 2282959); conditions: HepG2 Attagene cis-factorial RORE reporter, mRNA; actives raise or lower the signal
In short: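 Fluorescence intensity of reporter-specific cDNA fragments, separated by capillary electrophoresis, gives the signal. Source: HepG2 liver cells transiently transfected with cis-element reporters and exposed 24 h; DMSO-normalized bidirectional fit.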

[14] = ATG_Sox_CIS: Attagene CIS-FACTORIAL HepG2 Assay for human SRY-box transcription factor (SOX) (AID 2282960); conditions: HepG2 Attagene cis-factorial SOX reporter, mRNA; actives raise or lower the signal
In short: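 After 24 h of chemical treatment, transfected HepG2 reporter cells are lysed for total RNA. Transcript levels come from RT-PCR with labelled primer extension and capillary electrophoresis, analysed bidirectionally versus DMSO.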

[15] = molecular target: Transcription factor Sp1 (Homo sapiens) (UniProt P08047); experiment: ATG_Sp1_CIS: Attagene CIS-FACTORIAL HepG2 Assay for human Specificity Protein 1 (Sp1) (AID 2282961); conditions: HepG2 Sp1 cis-reporter transcription, actives raise or lower the signal
In short: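 Sp1-driven reporter mRNA, read as capillary electrophoresis fluorescence after RT-PCR, in transiently transfected HepG2 cells dosed for 24 h; signal change in either direction relative to DMSO.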

[16] = ATG_SREBP_CIS: Attagene CIS-FACTORIAL HepG2 Assay for human Sterol Regulatory Element Binding (SREBP) (AID 2282962); conditions: HepG2 Attagene cis-factorial SREBP reporter, mRNA; actives raise or lower the signal
In short: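 Twenty-four hours after chemical dosing of transfected HepG2 cultures, reporter RNA was converted to cDNA, amplified, end-labelled with 6-FAM and resolved by capillary electrophoresis. Responses were fitted relative to DMSO.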

[17] = molecular target: Signal transducer and activator of transcription 3 (Homo sapiens) (UniProt P40763); experiment: ATG_STAT3_CIS: Attagene CIS-FACTORIAL HepG2 Assay for human Signal Transducer and Activator of Transcription 3 (STAT3) (AID 2282963); conditions: HepG2, Attagene cis-factorial STAT3 reporter transcription; actives raise or lower the signal
In short: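 After a 24 h compound incubation, total RNA from MRTU-transfected HepG2 cells was converted to cDNA and reporter sequences PCR-amplified, labelled and profiled by capillary electrophoresis. Gain and loss of signal were referenced to DMSO.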

[18] = ATG_TA_CIS: Attagene CIS-FACTORIAL HepG2 Assay for human TA Basal Promoter (AID 2282964); conditions: HepG2 Attagene CIS-factorial TA basal promoter reporter; actives raise or lower the signal
In short: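 Cis-factorial format in HepG2: reporters report endogenous factors, not chimeric Gal4 fusions. After 24 h treatment, reporter transcripts were measured by RT-PCR-capillary electrophoresis fluorescence, analysed bidirectionally versus DMSO.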

[19] = ATG_TCF_b_cat_CIS: Attagene CIS-FACTORIAL HepG2 Assay for human T-Cell-Factor with beta-catenin (TCF/b-cat) (AID 2282965); conditions: HepG2 TCF/beta-catenin cis-reporter transcription, actives raise or lower the signal
In short: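 Measured: reporter mRNA in HepG2 transiently transfected with cis-promoter reporter units, 24 h after chemical addition. Fitting was bidirectional, DMSO as negative control.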

[20] = molecular target: Bile acid receptor (Homo sapiens) (UniProt Q96RI1); experiment: ATG_IR1_CIS: Attagene CIS-FACTORIAL HepG2 Assay for human Nuclear Receptor Subfamily 1 Group H Member 4 (NR1H4), IR1 submotif (AID 2282946); conditions: IR1 reporter transcription, actives raise or lower the signal
In short: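 Cells (human HepG2) carry transiently transfected cis-promoter reporter transcription units. Compounds are incubated 24 h, total RNA is reverse-transcribed and amplified, and labelled fragments are resolved by capillary electrophoresis. Curves use DMSO as baseline.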

Measured: AC50

Chain of Hypoxia-inducible factor 1-alpha (Homo sapiens) (Q16665 whole entry, looked up): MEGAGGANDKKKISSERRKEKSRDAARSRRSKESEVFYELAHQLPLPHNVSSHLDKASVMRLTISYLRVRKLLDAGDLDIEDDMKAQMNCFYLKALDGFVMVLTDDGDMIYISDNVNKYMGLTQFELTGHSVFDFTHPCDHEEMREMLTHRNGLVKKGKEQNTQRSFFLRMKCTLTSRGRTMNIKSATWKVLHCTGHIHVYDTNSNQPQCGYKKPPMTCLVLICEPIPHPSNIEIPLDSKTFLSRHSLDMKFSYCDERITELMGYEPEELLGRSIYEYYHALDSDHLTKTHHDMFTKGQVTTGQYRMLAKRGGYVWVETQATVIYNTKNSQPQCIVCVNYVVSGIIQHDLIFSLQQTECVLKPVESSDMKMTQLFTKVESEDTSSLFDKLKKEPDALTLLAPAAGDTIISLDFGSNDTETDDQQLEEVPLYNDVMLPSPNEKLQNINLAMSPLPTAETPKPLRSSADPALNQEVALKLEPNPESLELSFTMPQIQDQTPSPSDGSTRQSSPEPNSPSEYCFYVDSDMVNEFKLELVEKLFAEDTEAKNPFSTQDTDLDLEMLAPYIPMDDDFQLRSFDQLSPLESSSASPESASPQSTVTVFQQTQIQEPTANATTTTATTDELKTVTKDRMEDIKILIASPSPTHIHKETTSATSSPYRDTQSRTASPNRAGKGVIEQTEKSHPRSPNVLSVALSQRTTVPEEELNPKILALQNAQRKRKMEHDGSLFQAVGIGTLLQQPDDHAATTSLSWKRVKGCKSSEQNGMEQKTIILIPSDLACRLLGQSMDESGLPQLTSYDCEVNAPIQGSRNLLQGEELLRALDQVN
Chain of Signal transducer and activator of transcription 3 (Homo sapiens) (P40763 whole entry, looked up): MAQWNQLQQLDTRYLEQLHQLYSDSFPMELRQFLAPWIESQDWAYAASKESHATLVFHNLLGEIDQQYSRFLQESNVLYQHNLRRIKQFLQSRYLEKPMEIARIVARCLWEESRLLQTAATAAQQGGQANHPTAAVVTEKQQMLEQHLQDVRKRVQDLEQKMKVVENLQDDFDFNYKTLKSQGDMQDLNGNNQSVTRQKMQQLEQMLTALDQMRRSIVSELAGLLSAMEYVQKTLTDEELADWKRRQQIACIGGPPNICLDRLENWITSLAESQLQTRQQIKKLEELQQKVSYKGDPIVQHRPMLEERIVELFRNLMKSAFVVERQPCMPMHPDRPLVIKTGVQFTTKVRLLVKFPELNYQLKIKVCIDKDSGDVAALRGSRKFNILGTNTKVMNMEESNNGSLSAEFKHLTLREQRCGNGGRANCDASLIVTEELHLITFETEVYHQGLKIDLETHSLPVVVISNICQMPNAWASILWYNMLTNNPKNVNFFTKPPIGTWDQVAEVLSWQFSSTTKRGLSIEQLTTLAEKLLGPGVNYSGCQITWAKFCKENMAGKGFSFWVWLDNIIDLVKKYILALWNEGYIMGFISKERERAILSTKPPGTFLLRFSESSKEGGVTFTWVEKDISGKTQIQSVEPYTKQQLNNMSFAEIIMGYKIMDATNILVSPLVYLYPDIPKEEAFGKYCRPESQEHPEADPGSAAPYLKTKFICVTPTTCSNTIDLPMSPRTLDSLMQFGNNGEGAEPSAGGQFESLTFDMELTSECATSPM
Chain of Hepatocyte nuclear factor 6 (Homo sapiens) (Q9UBC0 whole entry, looked up, the tested form may be a part): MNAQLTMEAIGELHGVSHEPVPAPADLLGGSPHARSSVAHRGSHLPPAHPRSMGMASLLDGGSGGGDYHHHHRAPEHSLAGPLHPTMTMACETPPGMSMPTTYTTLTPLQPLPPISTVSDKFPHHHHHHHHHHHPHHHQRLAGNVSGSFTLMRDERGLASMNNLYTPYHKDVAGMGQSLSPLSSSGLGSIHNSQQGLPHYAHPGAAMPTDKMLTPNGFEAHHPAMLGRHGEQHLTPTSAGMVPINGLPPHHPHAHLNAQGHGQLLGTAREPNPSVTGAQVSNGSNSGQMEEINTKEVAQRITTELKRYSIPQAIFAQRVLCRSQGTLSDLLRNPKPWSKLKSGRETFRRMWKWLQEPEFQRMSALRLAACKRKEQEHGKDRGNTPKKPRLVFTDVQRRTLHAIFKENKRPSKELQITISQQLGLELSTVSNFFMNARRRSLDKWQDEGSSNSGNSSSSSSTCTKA
Chain of Heat shock factor protein 1 (Homo sapiens) (Q00613 whole entry, looked up): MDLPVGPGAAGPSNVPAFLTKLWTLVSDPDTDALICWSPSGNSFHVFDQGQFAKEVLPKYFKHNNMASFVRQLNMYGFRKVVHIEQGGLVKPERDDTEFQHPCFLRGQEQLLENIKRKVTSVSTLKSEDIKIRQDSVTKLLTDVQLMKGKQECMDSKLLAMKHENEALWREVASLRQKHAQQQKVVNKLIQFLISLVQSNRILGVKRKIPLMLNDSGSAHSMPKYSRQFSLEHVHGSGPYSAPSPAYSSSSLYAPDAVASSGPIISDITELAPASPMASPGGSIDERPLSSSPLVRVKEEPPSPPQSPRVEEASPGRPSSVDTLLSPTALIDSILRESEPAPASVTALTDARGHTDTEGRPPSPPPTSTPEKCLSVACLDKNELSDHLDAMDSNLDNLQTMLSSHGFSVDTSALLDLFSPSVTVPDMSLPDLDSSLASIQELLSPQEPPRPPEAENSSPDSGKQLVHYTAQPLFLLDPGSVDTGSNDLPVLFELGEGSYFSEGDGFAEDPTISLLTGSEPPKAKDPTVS
Chain of Transcription factor Sp1 (Homo sapiens) (P08047 whole entry, looked up): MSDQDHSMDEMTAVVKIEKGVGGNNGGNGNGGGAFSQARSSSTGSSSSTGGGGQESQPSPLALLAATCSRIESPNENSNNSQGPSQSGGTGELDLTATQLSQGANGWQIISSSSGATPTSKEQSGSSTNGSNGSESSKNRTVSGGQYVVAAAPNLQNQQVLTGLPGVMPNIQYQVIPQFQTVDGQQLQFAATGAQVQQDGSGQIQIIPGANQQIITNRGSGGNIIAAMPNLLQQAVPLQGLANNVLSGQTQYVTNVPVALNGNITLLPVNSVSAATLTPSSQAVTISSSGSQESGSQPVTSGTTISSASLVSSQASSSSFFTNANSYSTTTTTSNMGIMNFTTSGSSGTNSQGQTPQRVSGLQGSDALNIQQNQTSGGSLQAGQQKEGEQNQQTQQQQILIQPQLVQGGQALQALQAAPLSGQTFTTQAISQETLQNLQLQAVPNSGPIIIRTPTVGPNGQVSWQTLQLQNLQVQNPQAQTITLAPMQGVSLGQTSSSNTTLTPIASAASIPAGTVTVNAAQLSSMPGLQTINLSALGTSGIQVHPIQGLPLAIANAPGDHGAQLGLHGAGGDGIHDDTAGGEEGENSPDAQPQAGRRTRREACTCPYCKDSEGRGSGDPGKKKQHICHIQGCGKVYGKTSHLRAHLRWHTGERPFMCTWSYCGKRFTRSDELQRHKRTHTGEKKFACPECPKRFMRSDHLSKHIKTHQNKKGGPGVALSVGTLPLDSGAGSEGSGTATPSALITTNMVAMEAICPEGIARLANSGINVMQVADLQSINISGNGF
Chain of Paired box protein Pax-6 (Homo sapiens) (P26367 whole entry, looked up): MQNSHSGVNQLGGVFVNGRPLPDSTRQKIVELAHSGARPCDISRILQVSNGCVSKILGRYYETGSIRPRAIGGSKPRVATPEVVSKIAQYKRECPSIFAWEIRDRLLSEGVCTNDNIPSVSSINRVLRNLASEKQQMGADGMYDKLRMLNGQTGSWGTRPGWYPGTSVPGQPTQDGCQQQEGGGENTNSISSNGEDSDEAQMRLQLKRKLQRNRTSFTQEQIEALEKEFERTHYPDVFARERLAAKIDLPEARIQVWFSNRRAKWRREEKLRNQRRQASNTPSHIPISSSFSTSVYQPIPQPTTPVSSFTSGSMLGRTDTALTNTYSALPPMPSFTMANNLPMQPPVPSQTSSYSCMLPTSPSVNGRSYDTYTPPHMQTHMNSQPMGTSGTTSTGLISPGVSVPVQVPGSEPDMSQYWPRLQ
Chain of Bile acid receptor (Homo sapiens) (Q96RI1 whole entry, looked up, the tested form may be a part): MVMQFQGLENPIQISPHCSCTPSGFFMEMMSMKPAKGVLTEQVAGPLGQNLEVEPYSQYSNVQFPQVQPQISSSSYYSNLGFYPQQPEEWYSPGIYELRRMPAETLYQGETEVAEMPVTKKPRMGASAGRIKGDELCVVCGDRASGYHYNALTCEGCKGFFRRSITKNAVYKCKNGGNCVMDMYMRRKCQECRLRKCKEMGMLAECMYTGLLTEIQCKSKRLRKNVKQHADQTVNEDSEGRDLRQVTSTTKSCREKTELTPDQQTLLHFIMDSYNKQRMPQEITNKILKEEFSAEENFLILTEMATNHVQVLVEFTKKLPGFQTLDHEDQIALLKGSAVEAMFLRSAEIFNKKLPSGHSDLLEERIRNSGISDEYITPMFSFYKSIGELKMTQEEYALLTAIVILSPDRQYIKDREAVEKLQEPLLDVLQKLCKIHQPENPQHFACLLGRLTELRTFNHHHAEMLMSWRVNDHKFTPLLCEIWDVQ

Cc1ccc(N)cc1O
not listed: [20]
inactive: all other assays above

CNS(=O)(=O)c1cc(C(=O)N2CCC(CCN3C4CCC3CC(n3c(C)nc5ccccc53)C4)(c3cccc(F)c3)CC2)c(Cl)cc1F (stereo unspecified)
active: [20] 3.85 µM | [2] 8.05 µM | [11] 1.08 µM | [12] 3.63 µM | [16] 3.32 µM | [19] 7.52 µM
not listed: [1] | [8] | [9]
inactive: all other assays above

C=CCCCCCCCCC(=O)O
not listed: [9] | [12] | [20]
inactive: all other assays above

CC(C)CC(C)(O)C#CC(C)(O)CC(C)C (stereo unspecified)
active: [11] 12.7 µM
not listed: [8] | [12] | [20]
inactive: all other assays above

O=c1[nH]c2ccc(S(=O)CCN3CCC(Cc4ccc(F)cc4)CC3)cc2o1 (stereo unspecified)
active: [10] 73 µM | [11] 26.3 µM | [16] 31.2 µM
not listed: [8] | [14] | [20]
inactive: all other assays above

CC(C)CCCCCCOC(=O)c1ccc(C(=O)OCCCCCCC(C)C)c(C(=O)OCCCCCCC(C)C)c1
not listed: [1] | [14] | [20]
inactive: all other assays above

CCCCCCCCO
active: [19] 20.5 µM
not listed: [8] | [14] | [20]
inactive: all other assays above

C[C@](N)(Cc1ccc(O)c(O)c1)C(=O)O
not listed: [1] | [12] | [13] | [14] | [20]
inactive: all other assays above
